Potency and affinity values are given separately. The source made the active and inactive calls.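 How the source made its calls: active means fluorescent signal decreased by at least 40%; inconclusive means no clear call, values can overlap the other calls; inactive means the rest, including activity opposite to the expected direction.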
Assay: inhibition of fibronectin matrix deposition – AH1F cells, Alexa488-fibronectin fluorescence, cherry-pick, set 2, dose response (AID 1117283);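 further: AH1F fibroblasts given Alexa488-labelled fibronectin at 24 nM final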
Conditions: AH1F fibroblasts, overnight; series mostly up to 35 µM
For `Cc1ccc(S(=O)(=O)N2CC[C@H]3[C@H](CO)Nc4ccc(-c5cccc(C(=O)N(C)C)c5)cc4[C@H]32)cc1`, the outcome was “inactive”. In the case of `CCOC(=O)c1cnc(SCc2nc(N)nc(Nc3ccc(OC)cc3)n2)nc1N`, the outcome is reported as “inactive”. In the case of `O=C(CN1CCCC1)Nc1ccc(Oc2ccc(NC(=O)CN3CCCC3)cc2)cc1`, the outcome is reported as “inactive”. For `C[C@H]1CN([C@@H](C)CO)C(=O)c2cc(-c3ccccc3)cnc2O[C@H]1CN(C)C(=O)c1cccc(F)c1`, the outcome was “inactive”. In the case of `C=CCC[C@H](Cc1ccc(F)cc1)C(=O)OC[C@H](Cc1c[nH]c2ccccc12)NC(=O)[C@@H](CC=C)CC(=O)N[C@@H](CO)Cc1ccccc1`, the outcome is reported as “inactive”. With `C[C@@H](O)C#Cc1ccc2c(c1)O[C@@H](CN(C)C)[C@@H](C)CN([C@@H](C)CO)S2(=O)=O` the outcome was “inactive”. With `CO[C@H]1CN(C)C(=O)c2cc(NC(=O)Nc3ccc(Cl)c(Cl)c3)ccc2OC[C@H](C)NC[C@@H]1C` the outcome was “inactive”. In the case of `O=C(Nc1ccccc1F)N1C[C@@H]2[C@H](c3ccccc31)[C@@H](CO)N2C(=O)C1CC1`, the outcome is reported as “inactive”. For `C[C@H]1CN([C@@H](C)CO)C(=O)c2cc(NC(=O)CCCN(C)C)ccc2O[C@H]1CN(C)Cc1ccc(-c2ccccc2)cc1`, the outcome was “inactive”. For `CC(C)CNC(=O)c1coc(=O)c(Br)c1`, the outcome was “inactive”. In the case of `O=S(=O)(c1ccccc1F)N1CC[C@@H]2[C@H]1c1cc(-c3cccc(F)c3)ccc1N[C@@H]2CO`, the outcome is reported as “inactive”. With `O=C(Nc1ccc(Cl)cc1)N1C[C@H]2[C@@H](c3ccccc31)[C@H](CO)N2CC1CCCC1` the outcome was “inactive”. For `N#C[C@@H]1[C@H](c2ccccc2C2=CCCCC2)[C@H](CO)N1S(=O)(=O)c1ccccc1`, the outcome was “inactive”. For `O=S(=O)(c1ccccc1F)N1CC[C@@H]2[C@@H](CO)Nc3ccc(-c4cccc(F)c4)cc3[C@@H]21`, the outcome was “inactive”. In the case of `O=C(Nc1nc(-c2ccncc2)cs1)C1COc2ccccc2O1` (configuration not stated), the outcome is reported as “inactive”. In the case of `C[C@@H]1CN([C@H](C)CO)C(=O)c2cccc(NC(=O)Nc3ccc(C(F)(F)F)cc3)c2O[C@H]1CN(C)C(=O)Nc1cccc2ccccc12`, the outcome is reported as “inactive”. For `Cc1ccc(S(=O)(=O)N2CC3(C)CN(S(=O)(=O)c4ccc(C)cc4)CC(C)(C2)C3=O)cc1`, the outcome was “inactive”. For `C[C@@H]1CN([C@@H](C)CO)C(=O)c2cc(NC(=O)CCCN(C)C)ccc2O[C@H]1CN(C)Cc1ccc(-c2ccccc2)cc1`, the outcome was “inactive”. With `CCOC(=O)c1nnn(-c2ccc(OC)cc2)c1N` the outcome was “inactive”. With `COCC(=O)Nc1ccc2c(c1)C(=O)N(C)[C@@H]1CC[C@@H](CC(=O)NCc3ccccc3Cl)O[C@H]1CO2` the outcome was “inactive”. With `CO[C@H]1CN(C)C(=O)c2ccc(NC(=O)Nc3ccc(Cl)c(Cl)c3)cc2OC[C@H](C)NC[C@@H]1C` the outcome was “inactive”. With `O=C(Nc1ccccc1F)N1C[C@H]2[C@@H](c3ccccc31)[C@@H](CO)N2C(=O)C1CC1` the outcome was “inactive”. With `CC1OC(CC(=O)O)CC2=C1C(=O)c1c(O)cccc1C2=O` (configuration not stated) the outcome was “inactive”. In the case of `C[C@H](O)C#Cc1ccc2c(c1)O[C@H](CN(C)C)[C@H](C)CN([C@H](C)CO)S2(=O)=O`, the outcome is reported as “inactive”. With `CO[C@H]1CN(C)C(=O)c2ccc(NC(=O)c3ccc(-c4ccccc4)cc3)cc2OC[C@H](C)NC[C@H]1C` the outcome was “inactive”. In the case of `C[C@H](CO)N1C[C@H](C)[C@@H](CN(C)Cc2ccc(-c3ccccc3)cc2)Oc2ccc(NC(=O)CCCN(C)C)cc2C1=O`, the outcome is reported as “inactive”. With `c1ccc2[nH]c(SCc3cn4cccnc4n3)nc2c1` the outcome was “inactive”. In the case of `O=S(=O)(c1cccc(F)c1)N1CC[C@@H]2[C@@H](CO)Nc3ccc(-c4cccc(F)c4)cc3[C@@H]21`, the outcome is reported as “inactive”. With `COc1ccc(CCNC(=O)C2CCN(Cc3nc(-c4ccccc4F)oc3C)CC2)cc1OC` the outcome was “inactive”. With `O=C(Nc1ccccc1F)N1C[C@H]2[C@@H](c3ccccc31)[C@H](CO)N2C(=O)C1CC1` the outcome was “inactive”. With `C[C@@H]1CN([C@H](C)CO)C(=O)c2cc(NC(=O)C3CCCCC3)ccc2O[C@H]1CN(C)Cc1ccc(-c2ccccc2)cc1` the outcome was “inactive”. For `N#C[C@@H]1[C@@H](c2ccccc2C2=CCCCC2)[C@H](CO)N1S(=O)(=O)c1ccccc1`, the outcome was “inactive”. With `Cc1oc2ccc(O)cc2c1C(=O)c1ccc(Br)cc1` the outcome was “inactive”. With `Cn1cc([N+](=O)[O-])c(C(=O)Nc2cc(Oc3ccccc3)cc([N+](=O)[O-])c2)n1` the outcome was “inactive”. For `CC(C)(C)[S@@](=O)N1Cc2cc(C(=O)NCc3ccccc3F)nc(-c3cccc(-c4cncnc4)c3)c2[C@H]1CCO`, the outcome was “inactive”. With `COC(=O)C[C@H]1CC[C@@H]2[C@@H](COc3ccc(NC(=O)Cc4cccs4)cc3C(=O)N2C)O1` the outcome was “inactive”. In the case of `O=c1c2cc(N3CCOCC3)ccc2[nH]c(=S)n1Cc1ccc(Cl)cc1`, the outcome is reported as “inactive”.
